# Laboratory results: PubChem BioAssay (EPA / NIEHS)
# Records with an inconclusive call do not appear. Activity calls are given as the source filed them. Rule for the calls: active = hit-call score of the fitted dose curve at least 0.9, where 1 is the maximum; inconclusive = response in the unintended direction; inactive = score below 0.9.
# Biological target: T1, Estrogen receptor (Homo sapiens) + Estrogen receptor beta (Homo sapiens) (UniProt P03372+Q92731)
# Experiment: OT_ER_ERaERb_0480: Odyssey Thera (OT) 8-hour HEK293T Protein-Complementation Assay for Estrogen Receptor-alpha/-beta Heterodimer (AID 2283352)
# Method in brief: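 Increase in mean fluorescence intensity, measured by laser scanning plate cytometry, reported ER-alpha/ER-beta LBD complementation in HEK293T cells after 8 h chemical exposure. DMSO served as baseline; basal signal is low, punctate and cytoplasmic.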
# T1 sequence (P03372 whole entry, looked up): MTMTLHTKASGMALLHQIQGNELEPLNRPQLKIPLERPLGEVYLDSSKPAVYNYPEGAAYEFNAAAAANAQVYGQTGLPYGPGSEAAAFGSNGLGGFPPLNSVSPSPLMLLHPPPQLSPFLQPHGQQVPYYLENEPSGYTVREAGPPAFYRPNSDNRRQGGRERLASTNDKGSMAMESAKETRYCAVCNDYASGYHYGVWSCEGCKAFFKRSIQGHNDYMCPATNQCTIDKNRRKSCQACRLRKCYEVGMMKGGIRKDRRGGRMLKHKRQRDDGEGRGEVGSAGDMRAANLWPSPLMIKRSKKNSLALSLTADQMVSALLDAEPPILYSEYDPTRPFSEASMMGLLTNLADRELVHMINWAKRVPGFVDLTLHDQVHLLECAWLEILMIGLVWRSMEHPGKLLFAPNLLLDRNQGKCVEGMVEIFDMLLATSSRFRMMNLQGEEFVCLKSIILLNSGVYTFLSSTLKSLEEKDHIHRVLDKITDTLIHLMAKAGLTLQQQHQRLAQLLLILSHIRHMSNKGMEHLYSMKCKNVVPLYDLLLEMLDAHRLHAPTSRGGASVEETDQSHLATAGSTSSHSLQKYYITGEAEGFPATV
# T1 sequence (Q92731 whole entry, looked up): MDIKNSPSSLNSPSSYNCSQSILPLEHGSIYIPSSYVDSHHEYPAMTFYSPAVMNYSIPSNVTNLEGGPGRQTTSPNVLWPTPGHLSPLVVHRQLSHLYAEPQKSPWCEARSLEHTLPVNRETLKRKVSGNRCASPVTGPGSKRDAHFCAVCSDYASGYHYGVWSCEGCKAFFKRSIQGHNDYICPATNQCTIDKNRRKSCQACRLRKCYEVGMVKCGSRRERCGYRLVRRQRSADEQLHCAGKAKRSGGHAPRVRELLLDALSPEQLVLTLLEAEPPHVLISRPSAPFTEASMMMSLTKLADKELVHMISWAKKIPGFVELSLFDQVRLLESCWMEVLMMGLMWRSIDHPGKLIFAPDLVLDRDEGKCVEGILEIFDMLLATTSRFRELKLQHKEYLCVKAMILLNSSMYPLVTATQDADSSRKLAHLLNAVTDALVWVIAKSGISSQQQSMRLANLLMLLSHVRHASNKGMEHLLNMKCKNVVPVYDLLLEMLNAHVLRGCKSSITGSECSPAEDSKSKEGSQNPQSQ
Structure (SMILES),outcome,AC50
CCCCCCC(C)(C)C(=O)O,inactive,
COc1cc([N+](=O)[O-])ccc1N,inactive,
CN(C)CCOC(c1ccccc1)c1ccccc1,inactive,
CN(Cc1cnc2nc(N)nc(N)c2n1)c1ccc(C(=O)N[C@@H](CCC(=O)O)C(=O)O)cc1,inactive,
CCc1ccccc1O,inactive,
CCCCc1ccc2ccccc2c1S(=O)(=O)O,inactive,
NCc1cccc(CN)c1,inactive,
CCCCCCCCCCCCOC(=O)c1cc(O)c(O)c(O)c1,,11.9 µM (active)
CCCCCCc1ccc(N)cc1,,30.1 µM (active)
CCCCCCCCCC=CCC1CC(=O)OC1=O (centres undefined),inactive,
Cc1cc(C(=C2C=CC(=Nc3ccc(S(=O)(=O)O)cc3)C=C2)c2ccc(Nc3ccc(S(=O)(=O)O)cc3)cc2)cc(S(=O)(=O)O)c1N,inactive,
O=C(O)c1cccc(C(=O)O)n1,inactive,
CCCCc1oc2ccccc2c1C(=O)c1cc(I)c(OCCN(CC)CC)c(I)c1,inactive,

# Biological target: Androgen Receptor/SRC-1 Co-activator, AR (gene 367) (UniProt P10275)
# Sequence (P10275 whole entry, looked up): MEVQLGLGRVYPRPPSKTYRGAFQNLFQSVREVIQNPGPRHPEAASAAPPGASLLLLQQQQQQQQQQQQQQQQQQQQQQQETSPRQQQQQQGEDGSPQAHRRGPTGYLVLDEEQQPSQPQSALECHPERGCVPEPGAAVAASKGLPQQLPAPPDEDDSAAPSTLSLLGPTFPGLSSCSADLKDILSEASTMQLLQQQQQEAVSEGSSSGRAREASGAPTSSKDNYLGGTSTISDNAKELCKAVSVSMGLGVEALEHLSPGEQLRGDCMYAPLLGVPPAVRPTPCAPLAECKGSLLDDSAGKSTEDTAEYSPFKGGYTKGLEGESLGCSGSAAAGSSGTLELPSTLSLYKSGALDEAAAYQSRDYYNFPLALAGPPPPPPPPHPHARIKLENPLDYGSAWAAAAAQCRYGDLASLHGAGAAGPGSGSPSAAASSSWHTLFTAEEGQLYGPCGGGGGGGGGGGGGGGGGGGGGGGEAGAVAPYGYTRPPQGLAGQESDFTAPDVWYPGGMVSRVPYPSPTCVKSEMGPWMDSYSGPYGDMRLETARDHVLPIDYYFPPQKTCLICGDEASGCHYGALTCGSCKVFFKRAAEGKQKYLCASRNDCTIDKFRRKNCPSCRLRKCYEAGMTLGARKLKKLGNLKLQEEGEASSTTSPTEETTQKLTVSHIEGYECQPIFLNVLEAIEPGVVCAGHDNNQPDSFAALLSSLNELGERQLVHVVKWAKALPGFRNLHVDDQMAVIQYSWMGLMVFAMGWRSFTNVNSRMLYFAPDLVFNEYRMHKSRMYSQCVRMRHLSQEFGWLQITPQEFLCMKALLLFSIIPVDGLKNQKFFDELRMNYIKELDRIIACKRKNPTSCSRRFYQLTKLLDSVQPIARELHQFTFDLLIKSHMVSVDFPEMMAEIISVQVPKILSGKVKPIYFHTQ
# Experiment: OT_AR_ARSRC1_0960: Odyssey Thera (OT) 16-hour HEK293T Protein-Complementation Assay for Androgen Receptor/SRC-1 Co-activator (AID 2283353);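 note: actives raise the signal above DMSO so potency reflects increased AR and SRC-1 complex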
# Method in brief: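 Interaction of AR with SRC-1 was followed by YFP fragment complementation in HEK293T cells after 16 h of dosing. Gain of nuclear-over-cytoplasmic 488 nm fluorescence against DMSO controls defined activity.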
Structure (SMILES),outcome,AC50
CCCCCCC(C)(C)C(=O)O,inactive,
COc1cc([N+](=O)[O-])ccc1N,inactive,
CN(C)CCOC(c1ccccc1)c1ccccc1,inactive,
CC(C)[C@@H]1CC[C@@H](C)C[C@H]1O,inactive,
CN(Cc1cnc2nc(N)nc(N)c2n1)c1ccc(C(=O)N[C@@H](CCC(=O)O)C(=O)O)cc1,inactive,
CC(=O)Nc1ccc(O)cc1,inactive,
CC(O)COc1ccccc1 (centres undefined),inactive,
CCCCc1ccc2ccccc2c1S(=O)(=O)O,inactive,
CCCCCCc1ccc(N)cc1,inactive,
O=C(c1ccccc1)c1ccccc1,inactive,
CCCCCCCCCC=CCC1CC(=O)OC1=O (centres undefined),inactive,
Cc1cc(C(=C2C=CC(=Nc3ccc(S(=O)(=O)O)cc3)C=C2)c2ccc(Nc3ccc(S(=O)(=O)O)cc3)cc2)cc(S(=O)(=O)O)c1N,inactive,
NC(=NCCCCCCN=C(N)/N=C(\N)Nc1ccc(Cl)cc1)/N=C(\N)Nc1ccc(Cl)cc1,,9.58 µM (active)

# Biological target: Androgen Receptor/SRC-1 Co-activator, AR (gene 367) (UniProt P10275)
# Experiment: OT_AR_ARSRC1_0480: Odyssey Thera (OT) 8-hour HEK293T Protein-Complementation Assay for Androgen Receptor/SRC-1 Co-activator (AID 2283354);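 note: hits raise the complementation signal above DMSO so AC50 marks enhancers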
# Method in brief: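 HEK293T cells stably expressing AR and SRC-1 fused to split Venus YFP fragments via (Gly4Ser)2 linkers were read 8 h after compound dosing. Complementation was imaged at 488 and 635nm, and nuclear/cytoplasmic fluorescence ratio (488nm) was taken over ≥400 cells; gain-of-signal versus DMSO.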
row,Structure (SMILES),outcome
1,CCCCCCC(C)(C)C(=O)O,inactive
2,COc1cc([N+](=O)[O-])ccc1N,inactive
3,CN(C)CCOC(c1ccccc1)c1ccccc1,inactive
4,CC(C)[C@@H]1CC[C@@H](C)C[C@H]1O,inactive
5,CN(Cc1cnc2nc(N)nc(N)c2n1)c1ccc(C(=O)N[C@@H](CCC(=O)O)C(=O)O)cc1,inactive
6,CC(=O)Nc1ccc(O)cc1,inactive
7,CC(O)COc1ccccc1 (centres undefined),inactive
8,CCCCc1ccc2ccccc2c1S(=O)(=O)O,inactive
9,CCCCCCc1ccc(N)cc1,inactive
10,O=C(c1ccccc1)c1ccccc1,inactive
11,CCCCCCCCCC=CCC1CC(=O)OC1=O (centres undefined),inactive
12,Cc1cc(C(=C2C=CC(=Nc3ccc(S(=O)(=O)O)cc3)C=C2)c2ccc(Nc3ccc(S(=O)(=O)O)cc3)cc2)cc(S(=O)(=O)O)c1N,inactive
13,NC(=NCCCCCCN=C(N)/N=C(\N)Nc1ccc(Cl)cc1)/N=C(\N)Nc1ccc(Cl)cc1,inactive

# Biological target: T1, Estrogen receptor (Homo sapiens) + Estrogen receptor beta (Homo sapiens)
# Experiment: OT_ER_ERaERb_1440: Odyssey Thera (OT) 24-hour HEK293T Protein-Complementation Assay for Estrogen Receptor-alpha/-beta Homodimer (AID 2283356);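 note: heteromer of ER alpha and ER beta binding domains; hits raise reporter fluorescence and both agonists and antagonists give an increase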
# Method in brief: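 Heterodimerisation of ERα (aa 310-547) and ERβ (aa 263-489) ligand binding domains was tracked as fluorescence gain in stably transfected HEK293T cells following 24 h dosing, normalised to DMSO controls.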
Structure (SMILES),outcome,AC50
CCCCCCC(C)(C)C(=O)O,inactive,
COc1cc([N+](=O)[O-])ccc1N,inactive,
CN(C)CCOC(c1ccccc1)c1ccccc1,inactive,
CN(Cc1cnc2nc(N)nc(N)c2n1)c1ccc(C(=O)N[C@@H](CCC(=O)O)C(=O)O)cc1,inactive,
CCc1ccccc1O,inactive,
CCCCc1ccc2ccccc2c1S(=O)(=O)O,inactive,
NCc1cccc(CN)c1,inactive,
CCCCCCCCCCCCOC(=O)c1cc(O)c(O)c(O)c1,,11.9 µM (active)
CCCCCCc1ccc(N)cc1,,21.4 µM (active)
CCCCCCCCCC=CCC1CC(=O)OC1=O (centres undefined),inactive,
Cc1cc(C(=C2C=CC(=Nc3ccc(S(=O)(=O)O)cc3)C=C2)c2ccc(Nc3ccc(S(=O)(=O)O)cc3)cc2)cc(S(=O)(=O)O)c1N,inactive,
O=C(O)c1cccc(C(=O)O)n1,inactive,
Cc1cc(Cc2cc(C)cc(C(C)(C)C)c2O)c(O)c(C(C)(C)C)c1,inactive,

# Biological target: Estrogen receptor beta (Homo sapiens) (UniProt Q92731)
# Sequence (Q92731 whole entry, looked up): as the sequence (Q92731 whole entry, looked up) above
# Experiment: OT_ER_ERbERb_0480: Odyssey Thera (OT) 8-hour HEK293T Protein-Complementation Assay for Estrogen Receptor-beta/-beta Homodimer (AID 2283357);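 note: active means signal gain over DMSO baseline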
# Method in brief: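 Readout: increase in mean fluorescence intensity (nucleus for agonists; nucleus plus cytoplasm for antagonists) relative to DMSO, from a reporter-fragment complementation of human ER-beta LBD homodimer in HEK293T cells dosed 8 hours.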
Structure (SMILES),outcome,AC50
CCCCCCC(C)(C)C(=O)O,inactive,
COc1cc([N+](=O)[O-])ccc1N,inactive,
CC(C)[C@@H]1CC[C@@H](C)C[C@H]1O,inactive,
CCc1ccccc1O,inactive,
CC(=O)Nc1ccc(O)cc1,inactive,
CC(O)COc1ccccc1 (centres undefined),inactive,
CCCCc1ccc2ccccc2c1S(=O)(=O)O,inactive,
NCc1cccc(CN)c1,inactive,
CCCCCCCCCCCCOC(=O)c1cc(O)c(O)c(O)c1,inactive,
CCCCCCc1ccc(N)cc1,,50 µM (active)
CCCCCCCCCC=CCC1CC(=O)OC1=O (centres undefined),inactive,
Cc1cc(C(=C2C=CC(=Nc3ccc(S(=O)(=O)O)cc3)C=C2)c2ccc(Nc3ccc(S(=O)(=O)O)cc3)cc2)cc(S(=O)(=O)O)c1N,inactive,
O=S(=O)(O)c1ccccc1,inactive,
Cc1cc(Cc2cc(C)cc(C(C)(C)C)c2O)c(O)c(C(C)(C)C)c1,inactive,
Cc1cc(C(C)(C)C)c(O)c(C(C)(C)C)c1,inactive,
NS(=O)(=O)O,inactive,
CCCCc1oc2ccccc2c1C(=O)c1cc(I)c(OCCN(CC)CC)c(I)c1,inactive,
